# Test results published in PubChem BioAssay.
# The source made the active and inactive calls. How the calls were made is not given here.
# Target: Pantothenate synthetase (Mycobacterium tuberculosis (strain ATCC 25618 / H37Rv)) (UniProt P9WIL5)
# Test: Coupled enzyme confirmation of inhibitors against recombinant Mtb PanC (AID 375);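 further: 0% = full reaction with vehicle and 100% = no enzyme background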
# Conditions: coupled enzyme assay; at 10 µM, stronger effect = higher value
# Sequence of Pantothenate synthetase (Mycobacterium tuberculosis (strain ATCC 25618 / H37Rv)) (P9WIL5 whole entry, looked up): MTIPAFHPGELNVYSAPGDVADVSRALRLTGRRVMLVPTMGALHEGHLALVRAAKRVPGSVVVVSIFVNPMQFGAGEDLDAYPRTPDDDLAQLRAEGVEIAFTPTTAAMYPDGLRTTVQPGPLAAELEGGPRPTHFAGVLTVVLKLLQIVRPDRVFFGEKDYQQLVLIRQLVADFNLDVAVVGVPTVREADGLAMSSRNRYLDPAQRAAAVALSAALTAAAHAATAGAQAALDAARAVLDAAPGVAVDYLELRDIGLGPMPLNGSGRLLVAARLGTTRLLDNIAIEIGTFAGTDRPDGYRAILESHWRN
row,SMILES,inhibition
1,O=C(C1CCN(c2nnc(-n3cccc3)s2)CC1)N1CCc2ccccc2C1,0% (inactive)
2,O=C(c1ccco1)N1CCN(C(=O)c2cc3c(s2)-c2ccccc2OC3)CC1,11% (inactive)
3,CC(NC(=O)c1cn(C)c2ccc(S(=O)(=O)N3CCCC3)cc2c1=O)c1ccc2c(c1)OCCO2 (configuration not stated),0% (inactive)
4,O=c1oc2ccccc2n1CCc1ccccc1,4% (inactive)
5,COc1cc(C(=O)Nc2cc(C)ccn2)cc(OC)c1OC,0% (inactive)
6,CCCCSc1nnc([C@H](C)NC(=O)OC(C)(C)C)o1,2% (inactive)
7,N#Cc1ccc(CSc2nnc(-c3cnccn3)o2)cc1,5% (inactive)
8,CCC(Sc1ccc(C(=O)O)cc1)C(=O)O (configuration not stated),2% (inactive)
9,CC(NC(=O)NCCCC(=O)O)(C(F)(F)F)C(F)(F)F,0% (inactive)
10,CCOC(=O)N1CCC(c2cc(=O)n3[nH]c(C)c(-c4ccc(F)cc4)c3n2)CC1,0% (inactive)
11,CCCC1CC(C)(C(=O)Cn2[nH]c(=O)ccc2=O)OC1=O (configuration not stated),10% (inactive)
12,Cc1ccccc1C(=O)NC1CCN(Cc2nnnn2CCc2ccccc2)CC1,14% (inactive)
13,O=C(Nc1ccccc1)N1C(=O)C2(OCCO2)c2ccccc21,0% (inactive)
14,Oc1ccc(Cl)cc1-c1cc(-c2ccccc2)n[nH]1,0% (inactive)
15,COC(=O)c1sccc1NC(=O)c1ccncc1,6% (inactive)
16,Cc1cc(N2C(=O)C(=O)/C(=C(/O)c3ccc(F)cc3)C2c2ccc(F)cc2)no1 (configuration not stated),0% (inactive)
17,CCOc1cc2[nH]c(=O)n(CCC(=O)NCCc3ccc(OC)c(OC)c3)c(=O)c2cc1OCC,1% (inactive)
